# Test results reported in PubChem BioAssay (NCI).
# This is part of a sample that, as a whole, favours compounds with a hit. Of some 83,000 tested, about 20% had one in any assay.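 How to read the values: 0–100, growth inhibition (40 = 60% inhibited); 0, no net growth; -100 to 0, cell death (-40 = 40% of starting cells died; -100 = all dead).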 Unmarked numbers belong to inactive results. The source made the active and inactive calls. How the source made its calls: active means growth percent below 10; inactive means the rest.
# Key:
# Assay in all cases: NCI-60 one-dose screen, 48 h (100 = growth as untreated, 0 = no growth, -100 = all killed)
# Details in all cases: 10 µM unless noted
# RPMI-8226 leukemia = test system: RPMI-8226 leukemia
# OVCAR-8 ovarian = test system: OVCAR-8 ovarian
# OVCAR-5 ovarian = test system: OVCAR-5 ovarian
# OVCAR-4 ovarian = test system: OVCAR-4 ovarian
# SK-OV-3 ovarian = test system: SK-OV-3 ovarian
# IGROV1 ovarian = test system: IGROV1 ovarian
# OVCAR-3 ovarian = test system: OVCAR-3 ovarian
# HS 578T breast = test system: HS 578T breast
# NCI/ADR-RES ovarian = test system: NCI/ADR-RES ovarian
# T-47D breast = test system: T-47D breast
SMILES,growth (RPMI-8226 leukemia),growth (OVCAR-8 ovarian),growth (OVCAR-5 ovarian),growth (OVCAR-4 ovarian),growth (SK-OV-3 ovarian),growth (IGROV1 ovarian),growth (OVCAR-3 ovarian),growth (HS 578T breast),growth (NCI/ADR-RES ovarian),growth (T-47D breast)
O=C1C(=O)c2c(nc3ccc(C(F)(F)F)cn23)-c2ccccc21,-26.6% (active),-96% (active),-78% (active),-95.9% (active),-99.6% (active),-58.9% (active),-63% (active),-15.3% (active),-14.1% (active),-50.6% (active)
CSc1nc(-c2cccs2)c2c(N)[nH]nc2n1,112%,102%,106%,108%,89.9%,111%,109%,106%,102%,90.3%
Cn1cc(-c2ccc3c(c2)ncn3-c2ccc(CC(=O)Nc3cc(C(C)(C)C)on3)cc2)cn1,76.8%,41.4%,22.8%,12.3%,7.18% (active),-27.7% (active),32.4%,-7.52% (active),38.7%,35.5%
NC(=O)c1ccc2nc3c(n2c1)C(=O)C(=O)c1ccccc1-3,-28.1% (active),-61.2% (active),-86.4% (active),-97.3% (active),-89.2% (active),-48.8% (active),-99.2% (active),-6.37% (active),-1.27% (active),-46.2% (active)
N#Cc1c(-c2ccc(F)cc2)nc(N=Nc2c(O)[nH]c3ccccc23)nc1N1CCOCC1,80.4%,77.7%,82.6%,-35.5% (active),88.2%,59.9%,72.9%,38.5%,57.3%,80.2%
C=C1C(=O)O[C@H]2[C@H]1CCC(/C=N/c1ncc(Br)cc1N)=C\CC[C@@]1(C)O[C@@H]21,-24.1% (active),4.39% (active),49.4%,37%,69.3%,-1.81% (active),-58.3% (active),32.4%,58%,5.65% (active)
NCCCn1c2c(c3cc(-c4ccn[nH]4)ccc3c1=O)C(=O)c1ccccc1-2,51.3%,40.6%,98.8%,50.3%,81.5%,35.4%,59%,62.3%,45.8%,73.3%
Cc1cc(C)c(NC(=O)c2sc3nc4c(cc3c2N)CCCCCC4)c(C)c1,66.3%,73.9%,95.3%,73.7%,44.6%,61.2%,15.8%,47.6%,48.1%,44.5%
CC(=O)Nc1c(C(=O)Nc2ccccc2)sc2nc3c(cc12)C(OC(C)=O)CCC3 (stereo not given),107%,105%,108%,108%,46.6%,109%,104%,102%,88.4%,93.5%
Cc1nc2sc(C(=O)Nc3cccc4ccccc34)c(N)c2cc1C(C)O (stereo not given),18%,16.2%,40.7%,55.5%,32.1%,31.7%,3.11% (active),32.3%,-1.67% (active),49.4%
C=C1C(=O)O[C@H]2[C@H]1CC/C(COC(=O)c1cn(C)c3ccccc13)=C\CC[C@@]1(C)O[C@@H]21,-29.5% (active),-20.5% (active),-25.5% (active),-33.6% (active),63%,-47.6% (active),-72.1% (active),12.7%,3.25% (active),-56.3% (active)
N#Cc1ccc(N2Cc3cc(Cl)ccc3OC3=C2C(=O)N(Cc2ccccc2)C3=O)cc1,-23.3% (active),4.56% (active),-5.13% (active),-7.68% (active),94.2%,13%,-82.1% (active),38.1%,6.99% (active),-60.1% (active)
NS(=O)(=O)c1ccc(-n2ncc(NC(=O)Nc3ccc(S(=O)(=O)Nc4nccs4)cc3)c2-c2ccccc2)cc1,103%,102%,99%,101%,99.5%,105%,111%,102%,105%,94.2%
COc1ccc(-c2[nH]c3ccccc3c2C=C(C#N)C#N)cc1,-43.8% (active),19.4%,26.7%,33.2%,28.7%,12.3%,-6.19% (active),16.4%,-12% (active),51.5%
OCCNc1nc(NCCO)nc(Nc2ccc(C3=NN(c4cc(Cl)cc(Cl)c4)C(c4ccccc4)C3)cc2)n1 (stereo not given),30.9%,48.9%,85.8%,57.7%,94.5%,57.5%,26.2%,62.9%,57.2%,63.6%
CCc1n(Cc2ccc3ccccc3c2)c2ccccc2[n+]1Cc1ccc2ccccc2c1,13.5%,55.1%,75.7%,18.3%,83%,45.8%,34.3%,82.7%,105%,25.4%
FC(F)(F)c1ccc2c(Nc3cccc(C4CC(c5ccccc5)=NN4c4ccc(Cl)cc4)c3)ccnc2c1 (stereo not given),-19.5% (active),29.8%,95.5%,66.6%,80.9%,20.1%,19.5%,84.8%,35.3%,61.9%
COc1cccc2c1-c1ccccc1C2=O,14.9%,21.5%,65.6%,56.5%,30.6%,33.3%,-26.4% (active),19.6%,8.62% (active),33.2%
COc1ccccc1N1CCN(CCCOc2ccc(C(=O)/C=C3/C(=O)Nc4ccccc43)cc2)CC1,34.9%,65.9%,32.4%,45.2%,79.7%,67.7%,66.1%,26.7%,73%,33.3%
COc1cc(C)ccc1Oc1nc(Nc2ccc(N3CCOCC3)cc2)ncc1N=Cc1cc(C(F)(F)F)cc(C(F)(F)F)c1,69.7%,63%,75.7%,71%,43.3%,33.4%,76.5%,61.9%,69.9%,57.7%
C=C1C(=O)O[C@H]2[C@H]1CC/C(COC(=O)NCC(=O)Nc1ccc(OC)c(C(N)=O)c1O)=C\CC[C@@]1(C)O[C@@H]21,2.96% (active),75.3%,102%,68.3%,100%,21.6%,25.7%,89.3%,104%,34.4%
CCCCCCN1C(=O)CN=C1Nc1ccc2cc3ccc(NC4=NCC(=O)N4CCCCCC)cc3nc2c1,-22.6% (active),73.9%,75%,55.6%,103%,53.7%,-35.9% (active),56.6%,81.3%,32.9%
O=C(N/N=C/C[C@@H]1[C@@H](/C=C/[C@@H](O)COc2cccc(Cl)c2)[C@H](O)C[C@@H]1O)c1ccncc1,94.5%,79.9%,97.4%,104%,77%,109%,105%,92.5%,102%,90.8%
C=C(C)[C@@H]1CC[C@]2(C(=O)N3CCN(C)CC3)CC[C@]3(C)[C@H](CC[C@@H]4[C@@]5(C)C/C(=C/c6ccco6)C(=O)C(C)(C)[C@@H]5CC[C@]43C)[C@@H]12,33.7%,70.7%,83.2%,71.7%,71.3%,90.1%,88.1%,66.4%,69.8%,72.7%
CN(C)[C@@H]1C(=O)C(C(N)=O)=C(O)[C@@]2(O)C(=O)C3=C(O)c4c(O)cc(CN5CCc6ccccc6C5)c(Cl)c4C[C@H]3C[C@@H]12,-46.2% (active),-80.9% (active),-87.1% (active),-44.5% (active),-93.3% (active),-73.2% (active),-83.3% (active),-57.7% (active),-83.7% (active),-41.4% (active)
Nc1c(C(=O)Nc2ccccn2)sc2nc3c(cc12)C(=O)CCC3,38.5%,64.3%,46.9%,56.8%,40.3%,51.3%,3.09% (active),1.79% (active),21.9%,33.1%
